Compound activity (PubChem BioAssay)
IL-1B inflam inh: qHTS for Inhibitors of Inflammasome Signaling: IL-1-beta AlphaLISA Primary Screen; 360,000 tested, 4.7% active; AID 743279, 2014; activity change, % at 57.5 µM; THP-1 LPS/ATP IL-1B secretion, AlphaLISA, 16 h; active compounds read low; in the data active = activity change below about -50%; inconclusive = mostly about -30% to -49%
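THP-1 cells pretreated 1 hr with compounds (up to 57.5 uM final), then stimulated with LPS (250 ng/mL final) plus ATP (1.25 mM final); secreted IL-1B measured by AlphaLISA after 16 hr, decreased signal indicating inhibition.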
TDP1 cell noCPT: qHTS for Inhibitors of human tyrosyl-DNA phosphodiesterase 1 (TDP1): qHTS in cells in absence of CPT; DT40 Tdp1-/- hTDP1 cells, no CPT, ATP luminescence, 48 h; Potency, µM (series often up to 46.2 µM), for inactives: top-dose activity change, negative = growth inhibition, usual class: inhibitors; 420,000 tested, 15% active; AID 686978, 2013; also: potency is read from the fitted curve at half-maximal effect; nearly all actives have a fitted effect of over 55% in size
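Camptothecin absent (DMSO only). Human TDP1-complemented DT40 knockout cells, 400 cells/well, 37 °C for minimum 48 hr; ATP measured via CellTiter-Glo, 30 min dark incubation, luminescence.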
HT1080 IDH1KD tx: qHTS for induction of synthetic lethality in tumor cells producing 2HG: qHTS for the HT-1080-IDH1KD cell line. HT-1080 IDH1 knockdown viability, ATP luminescence, 48 h. Potency, µM (top dose mostly 46.1 µM), for the others: at the highest dose activity, negative = toxicity, actives largely listed as cytotoxic. 360,000 tested, 2% active;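 also: potency is read from the fitted curve at half-maximal effect; 0% = DMSO wells and -100% = cell-free medium wells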
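Viability of IDH1-knockdown HT-1080 fibrosarcoma cells was assessed by CellTiter-Glo after 48 h at 37 °C with titrated compound; concentration-effect curves were classified by fit quality and response size.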
TDP1 cell CPT: qHTS for Inhibitors of human tyrosyl-DNA phosphodiesterase 1 (TDP1): qHTS in cells in presence of CPT. chicken DT40 Tdp1-/-;hTDP1 cells + 20 nM CPT, ATP luminescence, 48 h. Potency, µM (doses to about 46.2 µM), for the others: top-dose activity change, negative = growth inhibition, actives largely listed as inhibitors. 420,000 tested, 12% active. AID 686979, 2013; also: potency is read from the fitted curve at half-maximal effect; nearly all actives have a fitted effect of over 55% in size
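Chicken DT40 Tdp1-/- cells stably complemented with human TDP1 were seeded at 400 cells/well in medium containing 20 nM camptothecin, exposed to pin-transferred compounds, and grown at 37 °C for at least 48 hr. Viability was read as ATP luminescence.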
HT1080-NT tox: qHTS for induction of synthetic lethality in tumor cells producing 2HG: qHTS for the HT-1080-NT fibrosarcoma cell line | HT-1080-NT fibrosarcoma viability, CellTiter-Glo ATP luminescence, 48 h | Potency, µM (titrated, usually from 46.1 µM), without a hit: at the highest dose activity, negative = less viability, actives largely listed as cytotoxic | 360,000 tested, 1.6% active | AID 686970, 2013;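 also: NT is the 2HG producing partner of a matched IDH1 knockdown line; potency is read from the fitted curve at half-maximal effect; 0% = DMSO-treated cells and -100% = media-only wells without cells; nearly all actives have a fitted effect of over 55% in size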
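Compounds were tested in concentration-response format on HT-1080-NT cells for 48 hours at 37 degrees C. Cell viability came from CellTiter-Glo luminescence; curves were classified by r2, response magnitude and activity.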
An asterisk follows results filed as active; ? = inconclusive; nt = no result given; [ ] = dose if it differs, or a comment. Hits are enriched below; roughly 19% of the tested compounds scored in any of these assays. Unless noted, calls follow the shape of the dose curve; as a rule, active = well fitted curve in the direction sought with a large enough effect; inconclusive = small, poorly fitted or top-dose-only effect, or another doubt; inactive = no such curve, though single readings can be large; an effect the other way counts as inactive or inconclusive. Unless noted, % is scaled to controls: 0 for no effect and ±100 for the full control effect.

SMILES	IL-1B inflam inh	TDP1 cell noCPT	HT1080 IDH1KD tx	TDP1 cell CPT	HT1080-NT tox
CCN1CCN(c2c(Cl)cccc2NC(=O)c2cc3ccccc3o2)CC1	-24.6	18.4µM*	-0.3%	?	-1.8%
COc1ccc(CN(C)CC(O)COC(c2ccccc2)c2ccccc2)c(OC)c1OC (stereo not given)	nt	?	?	?	23.1µM*
O=Cc1cccc(Oc2ccc([N+](=O)[O-])cc2[N+](=O)[O-])c1	62.3	7.31µM*	?	?	?
CC(=O)c1ccc(Sc2nnc(C)s2)c([N+](=O)[O-])c1	-9.8	?	4.3%	-19.9%	-1.4%
CCCS(=O)(=O)NC(=O)C1(C)CCCN(C(=O)c2ccc(C#N)cc2)C1 (stereo not given)	36.5	-2.3%	?	-0.4%	?
CC(=O)N1N=C(c2ccc(C(C)(C)C)cc2)OC1(C)C	0.0	10.3µM*	-18.5%	14.6µM*	-17.7%
O=S(=O)(Nc1ccc(-c2ccc3nncn3n2)cc1)c1ccccc1Cl	7.6	-10.0%	-12.5%	?	-10.2%
Cc1ccc(S(=O)(=O)NCC(=O)NCC(=O)N(C)Cc2ccc(Br)s2)cc1C	-9.3	?	2.0%	?	0.1%
O=C(CC12CC3CC(CC(C3)C1)C2)NCc1ccc(F)cc1	-9.3	?	-4.8%	?	-2.6%
COc1ccc([N+](=O)[O-])cc1COc1ccc2c(-c3ccccc3)cc(=O)oc2c1	2.2	-8.6%	-0.2%	?	1.0%
COc1ccccc1NS(=O)(=O)c1cc(-c2cc(C)no2)ccc1OC	31.0	-14.3%	-27.7%	-13.2%	-14.8%
CCOc1ccc(CCNC(=O)CCc2nnc3ccc(N4CCCCC4)nn23)cc1OCC	1.7	11.6µM*	-5.0%	?	7.7%
O=C(NCCc1ccccc1)c1sc2ncccc2c1-n1cccc1	nt	?	nt	25.9µM*	nt
CC(C)(C)C1CCc2c(sc(NC(=O)c3cc4ccccc4c(=O)o3)c2C(N)=O)C1 (stereo not given)	nt	-28.8%	nt	-10.2%	nt
COc1ccc(-c2nc(C)ncc2N=Nc2ccccc2)cc1	?	-44.4%	-0.2%	?	-9.4%
CN(c1nc(-c2ccc(Br)cc2)cs1)C1CCS(=O)(=O)C1 (stereo not given)	-76.8*	?	1.6%	?	-1.4%
COc1ccc(NC(=S)N(CCCN2CCCC2)Cc2ccco2)cc1	-5.3	-4.9%	21.5%	1.8%	11.7%
CC(C(=O)N(C)c1ccccc1)N1CCN(C(=O)c2ccccc2)CC1 (stereo not given)	-9.8	-11.8%	12.7%	16.0%	11.5%
O=C(NN1C(=O)c2ccccc2NC1c1ccc([N+](=O)[O-])o1)c1ccc([N+](=O)[O-])cc1 (stereo not given)	-103.8*	8.2µM*	?	18.4µM*	?
CCOC(=O)N1CCN(C(=O)CSCC(=O)N=c2sc3ccccc3n2C)CC1	-17.9	?	8.0%	16.4µM*	12.4%
Clc1ccc(-c2ccn[nH]2)cc1	0.0	-7.2%	0.6%	1.4%	15.9%
Cn1nc(-c2ccccc2)c(C(O)c2ccc(Cl)cc2)c1Cl (stereo not given)	20.9	?	-9.9%	?	0.5%
COC(=O)c1c(NC(=O)CN2CCN(Cc3ccc4c(c3)OCO4)CC2)sc(C)c1C	-75.9*	?	?	?	?
CC(C)(C)c1ccc(/C=C(\C#N)C(=O)NC2CC2)cc1	nt	?	?	3.4%	?
O=C(CCCCn1c(=O)c2ccccc2n(CC(=O)Nc2cccc(F)c2)c1=O)NCCc1ccccc1	nt	-20.2%	nt	-11.1%	nt
SMILES	IL-1B inflam inh	TDP1 cell noCPT	HT1080 IDH1KD tx	TDP1 cell CPT	HT1080-NT tox
CCC(Sc1nc2ccccc2c2nc(CCn3c(C)nc4ccccc43)nn12)C(=O)Nc1ccc(F)cc1 (stereo not given)	nt	2.31µM*	nt	?	nt
COC(=O)Cn1c(CN2CCOCC2)nc2c1c(=O)n(C)c(=O)n2C	20.9	-8.4%	13.3%	7.5%	1.1%
Clc1cccc(-c2nc3c4ccccc4ccn3c2CC2CCCCC2)c1	17.9	?	11.5%	?	16.7%
CCOc1cc(C2c3c(oc4cc(C)c(Cl)cc4c3=O)C(=O)N2Cc2ccco2)ccc1O (stereo not given)	10.3	16.4µM*	14.3%	18.4µM*	-2.8%
O=C(Nc1ccc(F)cc1)C(CCc1ccccc1)N1CCN(c2ccncc2)CC1 (stereo not given)	-27.4	23.1µM*	?	16.4µM*	20.6µM*
CCC(=O)Oc1ccc(NC(=O)c2ccc(S(=O)(=O)N3CCCC3)cc2)cc1	0.3	20.6µM*	-23.3%	?	-12.7%
Cc1ccc2cc3cc(C(=O)N4CCN(c5ccc(Cl)cc5)CC4)oc3nc2c1	nt	8.3%	nt	9.2%	nt
CCCCCCN1C[C@@H](O)[C@H](n2cc(C3CC3)nn2)C[C@@H]1c1ccc(C)cc1	23.8	?	-2.3%	-19.8%	2.0%
COc1ccc(C(=O)c2ccc(Br)cc2)c(OC)c1OC	-9.4	-24.7%	-16.6%	-6.3%	0.6%
CC(C)c1ccc(-c2nnc3n(CCc4ccccc4)c(=O)c4ccccc4n23)cc1	nt	18.4µM*	nt	?	nt
CCCNC(=O)c1ccc(N2CCC3(CC2)CC(c2ccccc2)=NO3)c(NC(=O)c2cccc(C)c2)c1	-10.0	?	-4.7%	8.2µM*	-2.4%
CN(c1ccccc1)S(=O)(=O)c1ccc(C(=O)Nc2nnc(-c3ccc(F)cc3)o2)cc1	80.9	6.51µM*	?	9.2µM*	-9.1%
Cc1c(C(=O)NCc2cccc(Cl)c2)sc(=O)n1Cc1ccc(C(=O)N(C)C)cc1	-11.7	?	-8.4%	16.4µM*	-15.6%
Cc1cccc(C)c1OCC(O)Cn1ccnc1C (stereo not given)	-3.4	?	-3.8%	?	-7.4%
COC(=O)c1ccc(NS(=O)(=O)c2cc(-c3cc(C)no3)ccc2OC)cc1	35.2	2.91µM*	nt	3.66µM*	nt
COC(=O)c1ccc(CSc2ccc3nnc(-c4cccc(F)c4)n3n2)o1	-7.2	7.31µM*	?	-82.3%	-2.0%
Fc1ccc(CNC(=S)NC2CCCC2)cc1	-142.2*	?	?	?	-24.1%
O=C(NNC(=O)c1cc2cc(OC(F)(F)F)ccc2[nH]1)c1cccc(C(F)(F)F)c1	-1.3	?	3.9%	?	0.0%
